Assay results taken from PubChem BioAssay (NCI).
Compounds without any hit were thinned out: in the full panel of roughly 83,000, 20% have a hit.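 In brief: 96-well plates, 48 h treatment, single concentration, percent growth endpoint.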 The source made the active and inactive calls. How the source made its calls: active means growth percent below 10; inactive means the rest.

test system: HL-60(TB) leukemia; experiment: NCI-60 one-dose screen, 48 h (100 = growth as untreated, 0 = no growth, -100 = all killed); settings: 10 µM unless noted

Compound	growth
COc1ccc(-c2nc(SCC(=O)c3ccc(Br)cc3)[nH]c(=O)c2C#N)cc1	91.5% (inactive)
C=C1C(=O)O[C@H]2[C@H]1CC/C(COC(=O)c1cccnc1N)=C\CC[C@@]1(C)O[C@@H]21	-3.64% (active)
CN1CCN(c2ccc(-c3ccc4ncc(C#N)c(Nc5ccc(F)c(Cl)c5)c4c3)cn2)CC1	38.1% (inactive)
O=C(Nc1ccncc1)C(=O)c1cn(S(=O)(=O)c2ccc(Oc3ccccc3)cc2)c2ccccc12	70.5% (inactive)
COc1cccc(-c2nc3sccn3c2/C=C/C(=O)c2ccc(C(F)(F)F)cc2)c1	46.2% (inactive)
Oc1ccc(Cl)cc1Cc1cc(Cl)cc(Cl)c1O	-11.1% (active)
C=C1C(=O)O[C@H]2[C@H]1CC/C(CNC(=O)/C=C/c1ccc(Br)cc1)=C\CC[C@@]1(C)O[C@@H]21	-15.8% (active)
O=C(/C=C/c1ccccc1)c1cccc2ccccc12	33.7% (inactive)
O=Nc1c2cccnc2n2nnc3ccc(Cl)cc3c12	-48.7% (active)
CC1(c2ccccc2)OC1C(=O)O (stereo not given)	103% (inactive)
CCCCc1ccc(Nc2nnc(SCC(=O)NC(=O)NCC)s2)cc1	95.2% (inactive)
CCOC(=O)c1ccccc1NC(c1ccccc1)c1ccc2cccnc2c1O (stereo not given)	3.54% (active)
NC(=N\N=C\c1ccccc1O)/C(N)=N/N=C/c1ccccc1O	69.5% (inactive)
CCCCN(CCCC)c1ccc(C(=NC(C)CCCN(CC)CC)c2ccc(N(C)C)cc2)cc1 (stereo not given)	-32.1% (active)
NC(=O)c1ccc2nc3c(n2c1)C(=O)C(=O)c1ccccc1-3	-42.2% (active)
CCc1c2c(nc3ccc(OCc4ccc(B5OC(C)(C)C(C)(C)O5)cc4)cc13)-c1cc3c(c(=O)n1C2)COC(=O)[C@]3(O)CC	-1.71% (active)
OCCNCCNC(Cc1ccc(Cl)cc1)c1ccccc1 (stereo not given)	76.4% (inactive)
COc1cc(C2C(C#N)=C(N)OC3=C2C(=O)c2ccccc2C3=O)cc(OC)c1OC (stereo not given)	15.2% (inactive)
COc1cc(OC)cc(C(=O)C[n+]2cccc3cc[nH]c32)c1	99% (inactive)
COc1ccc(CCNC=O)cc1OC	96.9% (inactive)

Compound	growth
C=CCn1c(SCC(=O)Nc2ccc(C(=O)/C=C/c3cc(OC)c(OC)c(OC)c3)cc2)nnc1-c1cc(OC)c(OC)c(OC)c1	16.5% (inactive)
CO[C@H]1/C=C(/C)CCC[C@H](C)[C@H](O)[C@@H](C)C(=O)C(C)(C)[C@@H](O)CC(=O)O[C@@H]1/C(C)=C/c1csc(C)n1	24.3% (inactive)
COc1cc2c(cc1OC)-c1ccc3cc4c(cc3c1N(CCCN(C)C)C2)OCO4	30.4% (inactive)
COc1cnc2c(c1)C(=O)c1c-2n(CCCN2CCNCC2)c(=O)c2cc(Cl)ccc12	-44.9% (active)
CCCCS(=O)(=O)c1cc(Nc2ccc(O)c3c2C(=O)c2ccccc2C3=O)ccc1C	75% (inactive)
CC(C)=CC/C=C(/C)[C@H]1CC[C@]2(C)[C@@H]1CC[C@@H]1[C@@]3(C)CC/C(=N/O)C(C)(C)[C@@H]3CC[C@]12C	5.9% [100 µM] (active)
CN(C)CCC(CCN(C)C)(C(=O)O)c1ccccc1	101% (inactive)
Oc1cccc(CCc2ccc(Oc3cc(CCc4cccc(O)c4)cc(O)c3O)cc2)c1	15.3% (inactive)
CN(C)CC(CN(C)C)C(O)c1ccccc1 (stereo not given)	99.8% (inactive)
c1cc(NCCCCN2CCOCC2)c2ccc3c(ccc4c(NCCN5CCOCC5)ccnc43)c2n1	47.2% (inactive)
CNCCCn1c2c(c3ccc(F)cc3c1=O)C(=O)c1cc(OC)cnc1-2	-16.7% (active)
C=CCN=C(N)SCCCCCCSC(N)=NCC=C	75.8% (inactive)
NC1CCC(Nc2nc(NCc3ccc(-c4ccccc4O)nc3)c3ncn(C4CCCC4)c3n2)CC1 (stereo not given)	-41.8% (active)
O=C(Nc1ccc(Br)c(Cl)c1)c1cc(F)ccc1O	-33.4% (active)
CCCCNC(=O)Oc1ccc(/C(=C(\C)c2ccc(Cl)cc2)c2ccc(OCCN3CCCCC3)cc2)cc1	64.9% (inactive)
Fc1cc(C(F)(F)F)ccc1-c1cncnc1NC1CCCCCC1	86.4% (inactive)
C=C1C(=O)O[C@H]2[C@H]1CC/C(COC(=O)NCc1c[nH]c3ccc(Br)cc13)=C\CC[C@@]1(C)O[C@@H]21	-26.9% (active)
O=C(N/N=C/c1cc([N+](=O)[O-])ccc1O)c1cccc2ccccc12	-14% (active)
O=c1[nH]c(N2CCOCC2)nc2scc(-c3ccccc3)c12	103% (inactive)
COc1ccc(Cl)cc1NC(=O)c1cc2c([nH]1)-c1nc(NC(=O)C(C)C)sc1CC2	90.9% (inactive)
